One test has as its target Albumin (Bos taurus) (UniProt P02769). The test is described as follows: compounds binding labelled BSA control protein – biochemical, small-molecule microarray, Alexa647 label, 635/667 nm fluorescence, artefact control for SMM control protein annotation, profiling panel (AID 1118).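 Note: score merges 667 nm emission intensity and signal-to-noise per printed compound spot.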 Conditions: BSA-A647 binding, fluorescence 635 nm, higher = more signal.
Test [1] is described as follows: probe aXIP binding to arrayed compounds – biochemical, NeuroSMM set, 635/667 nm fluorescence, primary screen (AID 1119).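 Note: probe is the protein aXip251-270 applied at 1 µg/mL to compound-printed slides; binding of probe to printed compounds measured as 667 nm fluorescence plus signal to noise.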 Conditions: small-molecule microarray, higher = more signal, called active from +8 up or from −8 down.
Test [2] is described as follows: probe aNOTCH3 binding on compound microarray – biochemical, small-molecule microarray, 635/667 nm fluorescence, primary screen (AID 1120).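 Note: probe is a biotin-tagged antibody raised against NOTCH3 rather than NOTCH3 protein; score merges spot fluorescence near 667 nm with spot signal to noise.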 Conditions: higher = more signal.
Test [3] is described as follows: probe aNOTCH2 binding on compound microarray – biochemical, small-molecule microarray, 635/667 nm fluorescence, primary screen (AID 1121).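 Note: score merges feature fluorescence read at 667 nm with its signal to noise.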 The conditions noted are these: higher = more signal.
In test [4] the target is Carbonic anhydrase 2 (Homo sapiens) (UniProt P00918). The test is described as follows: compounds binding carbonic anhydrase 2 – biochemical, small-molecule microarray, Alexa647-labelled CAII, profiling panel (AID 1122). Conditions: CAII-A647 binding fluorescence, higher = more signal.
Test [5] can be described thus: COS7 lysate on small-molecule microarray, probe aHis, 635 nm (AID 1123).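 Note: z-score combines 667nm fluorescence intensity with signal-to-noise per printed compound spot.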 The conditions noted are these: COS7 cell lysate, fluorescence, higher = more signal.
The nature of test [6]: probe aLAP1 signal on lysate-treated microarray – cell lysate, small-molecule microarray, COS7 lysate, primary screen (AID 1124).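 Note: lysate comes from COS7 cells expressing LAP1 and is applied at 0.3 µg/mL; score merges spot fluorescence near 667 nm with signal-to-noise over triplicate slides.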 Conditions: probe aLAP1, fluorescence, higher = more signal.
Another test relates to Sam68 (KHDRBS1). Nature of the test: compounds binding KHDRBS1 protein – biochemical, small-molecule microarray, 635 nm fluorescence, primary screen (AID 1125).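 Note: score merges 667 nm channel intensity with signal to noise over triplicate slides.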 The conditions noted are these: higher = more signal.
Test [7] has as its system Chordin-like protein 2 (CHRDL2). Nature of the test: compounds binding chordin-like 2 – biochemical, small-molecule microarray, 635 nm fluorescence, primary screen (AID 1126).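 Note: printed compound slides probed with Chrdl2 protein at 4 µg/mL for 1 h at 4 C; score merges 667 nm emission intensity with signal to noise over three replicate slides.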 The conditions noted are these: fluorescence 635 nm, higher = more signal.
Test [8] addresses Concanavalin-A (Canavalia ensiformis) (UniProt P02866). Nature of the test: compounds binding concanavalin A lectin – biochemical, small-molecule microarray, Alexa647 label, 635 nm, artefact control for SMM control protein annotation, primary screen (AID 1127).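 Note: z combines 667 nm emission intensity with signal-to-noise across three replicate slides.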 Conditions: ConA-A647 binding fluorescence, higher = more signal.
A short description of test [9]: compounds binding Alexa647 anti-His antibody – biochemical, small-molecule microarray, 635 nm fluorescence, artefact control for SMM control protein annotation, primary screen (AID 1128).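 Note: score merges feature fluorescence with signal-to-noise for each printed compound spot.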 Conditions: higher = more signal.
Test [10] has as its system Human papillomavirus type 1a E7 protein (residues 1-88). Nature of the test: HPV1a E7 small-molecule binders, primary screen, biochemical, small-molecule microarray, residues 1-88, 635 nm (AID 1129). Conditions: small-molecule microarray binding, fluorescence 635 nm; higher = more signal.
Test [11] addresses Focal adhesion kinase 1 (Homo sapiens) (UniProt Q05397). The test is described as follows: PTK2 protein binding on printed compound slides – biochemical, small-molecule microarray, 635/667 nm fluorescence, BSA, DTT, primary screen (AID 1130).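 Note: composite of spot emission at 667 nm and signal to noise over triplicate slides.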 Conditions: 635 nm fluorescence, higher = more signal.
In test [12] the test system is Fibrinogen (Alexa647-labelled). The test is described as follows: Alexa647-fibrinogen binding to printed small molecules – biochemical, small-molecule microarray, 635/667 nm fluorescence, artefact control for SMM control-protein annotation, profiling panel (AID 1131).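 Note: z-score merges 667 nm fluorescence with per-spot signal-to-noise over triplicate slides.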 The conditions noted are these: fibrinogen-A647 binding fluorescence, higher = more signal.
In test [13] the target is Follistatin (Homo sapiens) (UniProt P19883). Nature of the test: FST protein binding to printed compounds – biochemical, small-molecule microarray, 635/667 nm fluorescence, primary screen (AID 1132). Conditions: 635 nm fluorescence, higher = more signal.
Sequence of Follistatin (Homo sapiens) (P19883 whole entry, looked up): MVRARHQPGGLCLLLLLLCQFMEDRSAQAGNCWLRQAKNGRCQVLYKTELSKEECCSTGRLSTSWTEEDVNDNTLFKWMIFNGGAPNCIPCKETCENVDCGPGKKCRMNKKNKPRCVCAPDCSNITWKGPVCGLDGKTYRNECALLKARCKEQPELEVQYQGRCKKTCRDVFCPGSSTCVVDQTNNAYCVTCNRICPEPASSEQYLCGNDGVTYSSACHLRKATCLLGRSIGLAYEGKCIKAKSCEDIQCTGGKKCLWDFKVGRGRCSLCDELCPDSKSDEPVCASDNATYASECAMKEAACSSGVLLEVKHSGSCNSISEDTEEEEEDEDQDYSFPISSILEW
Test [14] concerns the target Fibroblast growth factor 2 (Homo sapiens) (UniProt P09038). Nature of the test: basic fibroblast growth factor binding to printed compounds – biochemical, small-molecule microarray, 635/667 nm fluorescence, primary screen (AID 1133). Conditions: FGF2, fluorescence 635/667, higher = more signal.
The nature of test [15]: JC-1 mitochondrial potential readout, lung cancer cells – cell-based, A549, JC-1 fluorescence, basal, 24 h, 100 nL, profiling panel (AID 1138).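 Note: A549 lung adenocarcinoma cells under basal conditions with no added stimulus; test concentration not given here.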 The conditions noted are these: higher = more signal.
For another test, the system named is Lefty1. Nature of the test: Lefty1 protein binding to printed compounds – biochemical, small-molecule microarray, 635/667 nm fluorescence, primary screen (AID 1139). Conditions: fluorescence 635/667, higher = more signal.
For test [16], the system named is wheat germ agglutinin (Triticum aestivum), Alexa647-labelled. The test is described as follows: Alexa647-WGA lectin binding to printed small molecules – biochemical, small-molecule microarray, 635/667 nm fluorescence, artefact control for SMM control-protein annotation, profiling panel (AID 1140).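 Note: score merges 667 nm feature emission with signal to noise over triplicate slides.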 The conditions noted are these: WGA-A647 binding, 635 nm fluorescence, higher = more signal.

In test [17] the target is Luciferin 4-monooxygenase (Photinus pyralis) (UniProt P08659). Nature of the test: inhibition of purified Photinus pyralis luciferase – biochemical, luminescence, purified enzyme, 2006 set, primary screen (AID 1141).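 Note: cell-free assay with purified firefly luciferase at 100 ng per well in PBS; test concentration not given here.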 The conditions noted are these: purified firefly luciferase, SteadyGlo luminescence, 30 min; higher = more signal, called active from +8 up or from −8 down.
Sequence of Luciferin 4-monooxygenase (Photinus pyralis) (P08659 whole entry, looked up): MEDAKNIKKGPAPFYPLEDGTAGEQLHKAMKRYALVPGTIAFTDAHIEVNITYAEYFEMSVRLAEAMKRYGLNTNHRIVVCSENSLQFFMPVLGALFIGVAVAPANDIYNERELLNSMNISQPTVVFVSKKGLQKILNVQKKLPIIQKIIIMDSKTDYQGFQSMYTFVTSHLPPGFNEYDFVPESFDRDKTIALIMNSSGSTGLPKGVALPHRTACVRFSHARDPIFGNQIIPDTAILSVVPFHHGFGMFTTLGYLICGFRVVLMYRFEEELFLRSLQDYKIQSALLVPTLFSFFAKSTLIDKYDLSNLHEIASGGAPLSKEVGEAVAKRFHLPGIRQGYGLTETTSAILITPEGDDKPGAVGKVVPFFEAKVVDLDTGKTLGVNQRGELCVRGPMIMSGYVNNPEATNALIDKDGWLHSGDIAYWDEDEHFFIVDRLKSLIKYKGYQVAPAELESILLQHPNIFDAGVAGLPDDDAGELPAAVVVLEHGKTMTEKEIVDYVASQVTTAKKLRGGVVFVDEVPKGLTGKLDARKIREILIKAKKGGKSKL

Calls of active or inactive are those of the source.

The results in this text go back to PubChem BioAssay.

Sequence of Albumin (Bos taurus) (P02769 whole entry, looked up): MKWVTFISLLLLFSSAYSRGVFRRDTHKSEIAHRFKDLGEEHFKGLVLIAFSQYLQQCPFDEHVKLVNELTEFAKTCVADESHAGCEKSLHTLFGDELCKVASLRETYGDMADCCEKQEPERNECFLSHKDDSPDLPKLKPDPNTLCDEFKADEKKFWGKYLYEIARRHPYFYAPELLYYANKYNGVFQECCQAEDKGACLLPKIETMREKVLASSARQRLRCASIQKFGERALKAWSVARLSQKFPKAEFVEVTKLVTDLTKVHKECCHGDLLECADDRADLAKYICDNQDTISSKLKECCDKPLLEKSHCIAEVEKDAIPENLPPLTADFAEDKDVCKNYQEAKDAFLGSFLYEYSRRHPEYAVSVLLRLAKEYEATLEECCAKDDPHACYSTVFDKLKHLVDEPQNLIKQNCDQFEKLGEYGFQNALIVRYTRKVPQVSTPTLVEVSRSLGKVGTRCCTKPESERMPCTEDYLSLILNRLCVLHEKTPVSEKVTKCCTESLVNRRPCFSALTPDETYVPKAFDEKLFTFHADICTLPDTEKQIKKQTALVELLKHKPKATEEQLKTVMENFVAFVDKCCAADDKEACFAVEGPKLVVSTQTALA
Sequence of Focal adhesion kinase 1 (Homo sapiens) (Q05397 whole entry, looked up): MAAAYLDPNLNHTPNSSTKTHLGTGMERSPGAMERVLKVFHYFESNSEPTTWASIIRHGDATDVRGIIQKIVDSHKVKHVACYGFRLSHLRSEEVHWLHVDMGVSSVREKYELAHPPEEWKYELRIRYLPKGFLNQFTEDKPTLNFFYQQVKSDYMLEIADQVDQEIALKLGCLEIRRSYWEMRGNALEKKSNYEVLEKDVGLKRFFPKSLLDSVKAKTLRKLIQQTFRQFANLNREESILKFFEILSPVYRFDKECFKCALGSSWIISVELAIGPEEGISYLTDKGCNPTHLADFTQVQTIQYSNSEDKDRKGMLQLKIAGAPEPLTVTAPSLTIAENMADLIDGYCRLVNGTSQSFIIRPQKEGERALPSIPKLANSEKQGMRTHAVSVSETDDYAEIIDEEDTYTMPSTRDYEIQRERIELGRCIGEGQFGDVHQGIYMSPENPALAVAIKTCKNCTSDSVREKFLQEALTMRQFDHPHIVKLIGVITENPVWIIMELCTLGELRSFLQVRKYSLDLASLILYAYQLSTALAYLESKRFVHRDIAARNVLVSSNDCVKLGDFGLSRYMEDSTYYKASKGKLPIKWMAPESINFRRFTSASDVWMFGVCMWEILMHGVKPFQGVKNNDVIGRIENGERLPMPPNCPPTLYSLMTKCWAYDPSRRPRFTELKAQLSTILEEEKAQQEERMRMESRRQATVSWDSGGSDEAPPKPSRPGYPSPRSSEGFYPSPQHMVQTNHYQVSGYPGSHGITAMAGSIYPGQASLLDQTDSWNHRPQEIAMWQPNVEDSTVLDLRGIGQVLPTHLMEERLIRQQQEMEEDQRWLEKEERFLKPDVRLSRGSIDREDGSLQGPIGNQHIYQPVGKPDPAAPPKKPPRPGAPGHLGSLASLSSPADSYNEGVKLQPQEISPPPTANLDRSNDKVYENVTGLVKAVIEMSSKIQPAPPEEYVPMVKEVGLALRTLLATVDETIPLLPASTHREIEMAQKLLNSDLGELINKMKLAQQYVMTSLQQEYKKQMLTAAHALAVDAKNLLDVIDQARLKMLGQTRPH
Sequence of Fibroblast growth factor 2 (Homo sapiens) (P09038 whole entry, looked up): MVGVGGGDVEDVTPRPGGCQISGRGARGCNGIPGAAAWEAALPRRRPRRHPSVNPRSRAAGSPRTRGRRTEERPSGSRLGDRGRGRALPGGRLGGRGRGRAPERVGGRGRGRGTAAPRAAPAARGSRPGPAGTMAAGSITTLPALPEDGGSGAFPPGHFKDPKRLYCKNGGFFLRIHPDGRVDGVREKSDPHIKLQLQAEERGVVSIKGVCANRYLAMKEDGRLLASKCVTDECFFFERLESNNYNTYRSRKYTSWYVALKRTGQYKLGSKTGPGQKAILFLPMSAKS
Sequence of Concanavalin-A (Canavalia ensiformis) (P02866 whole entry, looked up): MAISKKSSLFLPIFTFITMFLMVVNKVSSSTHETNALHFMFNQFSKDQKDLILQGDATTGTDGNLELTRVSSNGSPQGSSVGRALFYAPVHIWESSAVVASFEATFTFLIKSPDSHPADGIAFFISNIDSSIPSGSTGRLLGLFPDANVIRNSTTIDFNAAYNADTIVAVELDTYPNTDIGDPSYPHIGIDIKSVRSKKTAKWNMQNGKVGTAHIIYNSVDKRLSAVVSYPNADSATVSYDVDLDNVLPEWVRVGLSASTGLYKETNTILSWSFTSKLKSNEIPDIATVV

`CCOC(=O)C1=C[C@@H](c2ccccc2)N(S(=O)(=O)c2ccc(C)cc2)[C@H]1c1ccccc1Cl`: the composite z-score in the test with Albumin (Bos taurus) amounted to 0.729; in test [2] it was 0.112; in [3] it was 0.23; in test [4], 0.389; in [5], 1.66; in test [6], 0.772. Further, the composite z-score in the test on Sam68 (KHDRBS1) turned out to be 1.26; in [7], 0.359; in [8], 0.752; in test [9], 0.857; in [10], 1.17; in test [11] it was 1.6. Besides, the composite z-score in test [12] worked out at 0.86; in [13] it was 0.761; in [14], 0.414; in the test on Lefty1, 0.838; in test [16], 0.778. In addition, the composite Z-score in test [1] is 0.0277 (inactive). Besides, the results for the z-score in test [15] and in [17] were 1.53 and 0.86 (inactive), respectively.

Turning to `O=C1O[C@H](c2ccccc2)[C@H](c2ccccc2)N2[C@H]1[C@@H](C(=O)NC[C@H](O)c1ccccc1)[C@]1(C(=O)Nc3ccc(C#CCCO)cc31)[C@H]2c1ccc(OCCO)cc1`, the composite z-score is 0.834 in the test with Albumin (Bos taurus); 0.0311 in test [2]; -0.0666 in [3]; 0.627 in [4]; 1.7 in test [5]; -0.0479 in test [6]. The composite z-score with Sam68 (KHDRBS1) is 1.29; in test [7], -0.327; in test [8], 1.08; in test [9], 1.32; in test [10], 1.2; in [11] it was 0.693. For the same compound, the composite z-score in test [12] is 0.738; in test [13], 0.743; in test [14], 0.134; in the test on Lefty1, 0.329; in test [16] it was 1.01. In addition, in test [1], the composite Z-score was 0.182 (inactive). Further, the z-score in [15] is -0.552; in [17], -2.02 (inactive).

For the compound `COc1ccc(CCNC(=O)[C@@H]2c3ccccc3C(=O)N(Cc3cc(C(F)(F)F)cc(C(F)(F)F)c3)[C@H]2c2ccc(CO)cc2)cc1`, the composite z-score is -0.329 in the test with Albumin (Bos taurus); -0.208 in test [2]; -0.149 in test [3]; 0.681 in test [4]; 0.84 in test [5]; 0.566 in test [6]. Moreover, the composite z-score in the test on Sam68 (KHDRBS1) is 1.14; in [7], -0.571; in test [8], 0.425; in test [9], 2.15; in [10] it was 0.102; in [11] it was -0.152. The composite z-score in test [12] was 0.629; in [13], 0.255; in [14] it was -0.258; with Lefty1, -0.297; in test [16], 0.985. Also, the composite Z-score in test [1] is -0.586 (inactive). The z-score in [15] was 1.95; in test [17], -1.16 (inactive).

On to `Cc1ccc(S[C@]2(C(=O)NCC(F)(F)F)CC(=O)N(Cc3ccccc3C(F)(F)F)[C@@H]2c2ccc(CO)cc2I)cc1`, for which the composite z-score with Albumin (Bos taurus) is 0.88; in [2], -0.3; in [3], -0.14; in test [4], 0.968; in [5], 0.616; in [6] it was 0.116. Moreover, the composite z-score with Sam68 (KHDRBS1) was -0.486; in test [7], -1.41; in test [8], -0.35; in test [9] it was -0.227; in test [10], -0.727; in test [11], -0.604. For the same compound, the composite z-score was -0.992 in test [12]; -0.638 in test [13]; -1.08 in test [14]; -0.745 in the test with Lefty1; -0.154 in [16]. Further, in test [1], the composite Z-score is -0.0127 (inactive). Moreover, the z-score in [15] was 1.17; in test [17], 0.84 (inactive).

For `O=C1O[C@H](c2ccccc2)[C@H](c2ccccc2)N2[C@H]1[C@@H](C(=O)Nc1nc3ccccc3s1)[C@]1(C(=O)Nc3ccc(C#CCCO)cc31)[C@H]2c1ccc(O)cc1`, the composite z-score in the test with Albumin (Bos taurus) is 0.497; in test [2], 0.199; in test [3] it was -0.156; in [4], 0.5; in test [5], 1.75; in test [6], 0.278. Also, the composite z-score in the test on Sam68 (KHDRBS1) was 1.02; in test [7] it was 0.172; in test [8], 1.16; in [9] it was 0.917; in test [10] it was 1.18; in [11] it was 0.306. In addition, the composite z-score in test [12] was found to be 0.982; in [13], 1.26; in test [14], 0.585; in the test with Lefty1 it was 1.23; in test [16], 1.1. Moreover, the composite Z-score in test [1] was -0.0959 (inactive). Further, the z-score in test [15] was -2.34; in test [17], 0.198 (inactive).
